Experimental findings from PubChem BioAssay are described below.

As a reminder, the inhibition is the change of the read-out against control, counted positive when it falls.

A short description of assay [1]: antimalarial activity against Dd2 strain (AID 2302;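 active = growth inhibition above 50% at the single 2 µM test dose, taken to imply half-maximal potency below 2 µM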;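 also: 0% = DMSO untreated growth and 100% = chloroquine plus artemisinin killed control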). The note with it: P. falciparum Dd2 in RBCs, LDH growth readout, 72 h; at 2 µM; stronger effect = higher value.
Assay [2] can be described thus: HepG2 cytotoxicity, primary screen, cytotoxicity control for P. falciparum antimalarial project, cell-based, ATP luminescence (AID 2303;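 active = inhibition above 50%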;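 also: 0% = DMSO wells and 100% = digitonin-killed cells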). To be noted: HepG2 viability, 24-48 h, at 10 µM, stronger effect = higher value.
The target in assay [3] is L-lactate dehydrogenase (Plasmodium falciparum (isolate CDC / Honduras)) (UniProt Q27743). As to the kind of experiment: PfLDH activity inhibition – cell lysate, 3D7 strain, counter-screen for P. falciparum growth inhibition project (AID 2304).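 Also: 0% = vehicle and 100% = reference inhibitor.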 To be noted: P. falciparum 3D7 crude extract, LDH APAD/NBT absorbance; at 2 µM; stronger effect = higher value. (In general: Counterscreens check selectivity or assay interference.)
L-lactate dehydrogenase (Plasmodium falciparum (isolate CDC / Honduras)), sequence (Q27743 whole entry, looked up): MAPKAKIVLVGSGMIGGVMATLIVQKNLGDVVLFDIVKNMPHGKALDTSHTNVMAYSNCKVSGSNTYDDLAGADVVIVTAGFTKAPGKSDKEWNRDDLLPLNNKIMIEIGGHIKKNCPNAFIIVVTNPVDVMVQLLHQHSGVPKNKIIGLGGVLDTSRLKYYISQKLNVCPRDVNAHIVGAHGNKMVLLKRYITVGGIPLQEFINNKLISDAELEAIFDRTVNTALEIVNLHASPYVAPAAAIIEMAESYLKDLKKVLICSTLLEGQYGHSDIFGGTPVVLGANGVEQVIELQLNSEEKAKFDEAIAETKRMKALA

The nature of assay [4]: inhibition of 3D7 malaria parasite growth – strain 3D7 (AID 2306).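 Also: 0% = DMSO wells and 100% = chloroquine plus artemisinin control wells.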 To be noted: P. falciparum 3D7 erythrocytic growth, LDH absorbance, 72 h; at 2 µM; stronger effect = higher value.
The target of assay [5] is Calcium-dependent protein kinase 1 (Plasmodium falciparum (isolate 3D7)) (UniProt P62344). As to the kind of experiment: PfCDPK1 kinase inhibitors, biochemical, TCAMS library (AID 1159585; cut-off not given, nearly all actives have IC50 up to about 0.98 µM;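 also: inhibitors leave more ATP so luminescence rises with inhibition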). The note with it: recombinant PfCDPK1, Kinase-Glo ATP depletion luminescence. (Kinase-Glo reads ATP consumption through a luciferase reaction.)
Calcium-dependent protein kinase 1 (Plasmodium falciparum (isolate 3D7)), sequence (P62344 whole entry, looked up): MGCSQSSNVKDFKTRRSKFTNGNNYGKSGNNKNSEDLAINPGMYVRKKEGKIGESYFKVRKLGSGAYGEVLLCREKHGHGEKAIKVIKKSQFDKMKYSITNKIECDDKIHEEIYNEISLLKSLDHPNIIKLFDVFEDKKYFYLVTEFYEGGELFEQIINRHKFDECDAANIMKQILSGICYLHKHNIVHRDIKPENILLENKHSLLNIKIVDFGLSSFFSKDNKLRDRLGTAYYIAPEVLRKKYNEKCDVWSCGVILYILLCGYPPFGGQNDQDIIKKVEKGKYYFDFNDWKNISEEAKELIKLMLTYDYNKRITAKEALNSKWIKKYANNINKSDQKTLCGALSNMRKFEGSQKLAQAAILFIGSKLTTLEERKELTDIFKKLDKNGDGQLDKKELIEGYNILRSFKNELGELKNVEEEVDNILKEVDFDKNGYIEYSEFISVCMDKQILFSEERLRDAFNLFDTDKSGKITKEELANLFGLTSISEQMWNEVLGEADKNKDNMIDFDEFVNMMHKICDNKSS
The target of assay [6] is Plasmodium falciparum protein kinase 6 (PK6, PF3D7_1337100) (UniProt Q8IDW1). The experiment in a line: PfPK6 kinase inhibitors, biochemical, TCAMS library (AID 1159586). To be noted: recombinant PfPK6, Kinase-Glo ATP depletion luminescence.
Plasmodium falciparum protein kinase 6 (PK6, PF3D7_1337100), sequence (Q8IDW1 1-305): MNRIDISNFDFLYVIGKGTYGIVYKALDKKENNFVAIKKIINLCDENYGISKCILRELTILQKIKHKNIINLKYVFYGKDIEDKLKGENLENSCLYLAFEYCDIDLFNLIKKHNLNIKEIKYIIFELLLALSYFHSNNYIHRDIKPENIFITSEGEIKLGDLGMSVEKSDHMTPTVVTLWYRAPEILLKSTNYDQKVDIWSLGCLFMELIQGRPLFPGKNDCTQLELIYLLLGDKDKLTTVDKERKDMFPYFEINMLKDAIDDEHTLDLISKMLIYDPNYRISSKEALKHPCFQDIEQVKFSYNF
For assay [7], the target named is Protein kinase 7 (PK7), Plasmodium falciparum 3D7 (PF3D7_0213400) (UniProt Q7YTF7). The experiment in a line: inhibition of Plasmodium PK7 catalytic activity – biochemical, TCAMS antimalarial set, Kinase-Glo luminescence (AID 1159587). To be noted: recombinant PfPK7, Kinase-Glo ATP depletion luminescence.
Protein kinase 7 (PK7), Plasmodium falciparum 3D7 (PF3D7_0213400), sequence (Q7YTF7 1-343): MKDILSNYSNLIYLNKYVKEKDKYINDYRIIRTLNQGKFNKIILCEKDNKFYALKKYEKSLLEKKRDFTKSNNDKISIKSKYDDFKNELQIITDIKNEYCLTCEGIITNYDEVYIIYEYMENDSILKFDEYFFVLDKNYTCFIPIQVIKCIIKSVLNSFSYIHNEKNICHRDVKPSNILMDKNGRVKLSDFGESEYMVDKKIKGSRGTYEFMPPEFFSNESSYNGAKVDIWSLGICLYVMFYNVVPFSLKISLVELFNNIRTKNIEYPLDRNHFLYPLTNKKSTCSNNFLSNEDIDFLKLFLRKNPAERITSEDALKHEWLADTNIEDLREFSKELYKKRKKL
The target in assay [8] is Calcium-dependent protein kinase 4 (Plasmodium falciparum (isolate 3D7)) (UniProt Q8IBS5). The experiment in a line: PfCDPK4 kinase inhibitors, biochemical, TCAMS library (AID 1159588; cut-off not given, nearly all actives have IC50 up to about 0.91 µM). The note with it: recombinant PfCDPK4, Kinase-Glo ATP depletion luminescence.
Calcium-dependent protein kinase 4 (Plasmodium falciparum (isolate 3D7)), sequence (Q8IBS5 whole entry, looked up): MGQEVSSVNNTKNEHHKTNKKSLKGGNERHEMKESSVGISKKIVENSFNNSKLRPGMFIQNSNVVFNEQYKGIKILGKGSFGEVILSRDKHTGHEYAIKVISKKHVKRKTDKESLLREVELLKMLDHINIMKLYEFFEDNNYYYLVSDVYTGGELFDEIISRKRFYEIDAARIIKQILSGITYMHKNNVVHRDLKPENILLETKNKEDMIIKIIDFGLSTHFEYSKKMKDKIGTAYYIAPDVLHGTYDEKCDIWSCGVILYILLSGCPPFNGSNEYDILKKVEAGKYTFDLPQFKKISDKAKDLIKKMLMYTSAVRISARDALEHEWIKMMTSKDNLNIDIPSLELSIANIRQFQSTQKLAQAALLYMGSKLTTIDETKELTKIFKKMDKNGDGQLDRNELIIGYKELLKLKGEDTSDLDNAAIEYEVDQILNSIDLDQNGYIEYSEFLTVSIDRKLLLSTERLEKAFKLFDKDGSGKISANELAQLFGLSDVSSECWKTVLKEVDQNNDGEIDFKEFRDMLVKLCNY

“And” between values parts separate entries of the source, which are not always exact repeats. Identical values can stand only once. For some assays here: Measured potencies and affinities stand elsewhere. Where a structure was tested more than once in an assay, its records may differ in their call. The source made the active and inactive calls. Unless noted, no rule for the calls is given here.

On to `COc1cc2nc(N(C)C3CCN(Cc4ccccc4)CC3)nc(N)c2cc1OC`, for which the values for the growth inhibition in assay [1] and in assay [4] were 93% (active) and 99% (active), respectively. Further, the inhibition in assay [2] was 19% (inactive); in assay [3], 1% (inactive). For the same compound, the outcome in assay [5], in assay [6], in assay [7] and in assay [8] was inactive.

`O=C(/C=C/c1ccc(Cl)c(Cl)c1)NC1CCC(CN2CCC(c3c[nH]c4ccc(O)cc34)CC2)CC1` (configuration not stated): the growth inhibition in assay [1] was 99% (active) and 101% (active); in assay [4] it was 100% (active) and 101% (active). Besides, the inhibition in assay [2] was 38% (inactive) and 35% (inactive); in assay [3] it was -1% (inactive) and 6% (inactive). For the same compound, the result in assay [5], in assay [6], in assay [7] and in assay [8] was inactive.

As to `N#Cc1ccc(N(CC(=O)NCCc2ccc(F)cc2)CC2CC2)c2ccccc12`, the growth inhibition in assay [1] was 23% (inactive); in assay [4], 91% (active). Also, the inhibition is 28% (inactive) in assay [2] and -2% (inactive) in assay [3]. Besides, the outcome in assay [5], in assay [6], in assay [7] and in assay [8] was inactive.

`Oc1ccc(Cl)cc1CN1CCC(CCOC(c2ccccc2)c2ccccc2)CC1`: the growth inhibition in assay [1] is 99% (active); in assay [4] it was 98% (active). Also, the inhibition in assay [2] was 14% (inactive); in assay [3] it was 4% (inactive). The result in assay [5], in assay [6], in assay [7] and in assay [8] was inactive.

`Cc1c(C)c2c(c(C)c1O)CC[C@](C)(C(=O)N1CCC(CN3CCC(c4c[nH]c5ccccc45)CC3)CC1)O2`: the growth inhibition in assay [1] was 98% (active); in assay [4], 101% (active). Also, the values for the inhibition in assay [2] and in assay [3] were 29% (inactive) and 2% (inactive), respectively. For the same compound, the outcome in assay [5], in assay [6], in assay [7] and in assay [8] was inactive.

`Cc1c(C(=O)N[C@@H](C)c2ccccc2)c2cc(O)c(Br)cc2n1C1CCCCC1`: the growth inhibition was 95% (active) in assay [1] and 98% (active) in assay [4]. Moreover, the inhibition is 4% (inactive) in assay [2] and -6% (inactive) in assay [3]. For the same compound, the result in assay [5], in assay [6], in assay [7] and in assay [8] was inactive.

`CNCCCCCCc1ccc(CC(C)NCC(O)c2cccc(Cl)c2)cc1` (configuration not stated): the growth inhibition was 76% (active) in assay [1] and 94% (active) in assay [4]. The inhibition is 22% (inactive) in assay [2] and 4% (inactive) in assay [3]. Further, the outcome in assay [5], in assay [6], in assay [7] and in assay [8] was inactive.

Regarding `COC(=O)CN(C(=O)/C=C/c1ccc(Cl)c(Cl)c1)C1CCC(CN2CCC(c3c[nH]c4ccccc34)CC2)CC1` (configuration not stated), the growth inhibition in assay [1] is 69% (active); in assay [4], 100% (active). For the same compound, the inhibition in assay [2] is 31% (inactive); in assay [3], -1% (inactive). The result in assay [5], in assay [6], in assay [7] and in assay [8] was inactive.

In the case of `COc1ccc(-c2ccccc2)cc1NC(=S)NC1CCC(CN2CCC(c3c[nH]c4ccccc34)CC2)CC1` (configuration not stated), the growth inhibition in assay [1] was 98% (active) and 95% (active); in assay [4], 102% (active) and 100% (active). For the same compound, the inhibition in assay [2] is 51% (active) and 27% (inactive); in assay [3], -7% (inactive) and -5% (inactive). For the same compound, the outcome in assay [5], in assay [6], in assay [7] and in assay [8] was inactive.

On to `Oc1ccc2[nH]cc(C3=CCN(Cc4ccccc4)CC3)c2c1`, for which the growth inhibition is 67% (active) in assay [1] and 94% (active) in assay [4]. Besides, the inhibition in assay [2] was 1% (inactive); in assay [3] it was 7% (inactive). Also, the outcome in assay [5], in assay [6], in assay [7] and in assay [8] was inactive.

With `O=C(/C=C/c1cc(C(F)(F)F)ccc1F)NC1CCC(CN2CCC(c3c[nH]c4ccccc34)CC2)CC1` (configuration not stated), the growth inhibition in assay [1] was 66% (active); in assay [4] it was 101% (active). Moreover, the figures for the inhibition in assay [2] and in assay [3] were 5% (inactive) and -5% (inactive), respectively. Further, the result in assay [5], in assay [6], in assay [7] and in assay [8] was inactive.

On to `CC[C@H]1CN2CC[C@H]1C[C@H]2[C@H](O)c1ccnc2ccc(OC)cc12`, for which the results for the growth inhibition in assay [1] and in assay [4] were 62% (active) and 100% (active), respectively. Further, the figures for the inhibition in assay [2] and in assay [3] were -8% (inactive) and -4% (inactive), respectively. Further, the result in assay [5], in assay [6], in assay [7] and in assay [8] was inactive.

Consider `Oc1ccccc1CN1CCC(CCOC(c2ccccc2)c2ccc(Cl)cc2)CC1` (configuration not stated), for which the growth inhibition is 99% (active) in assay [1] and 97% (active) in assay [4]. The inhibition is 19% (inactive) in assay [2] and -8% (inactive) in assay [3]. Also, the outcome in assay [5], in assay [6], in assay [7] and in assay [8] was inactive.

Take `CC(Cc1ccc(NC(=O)[C@@H](C)NCCc2cccc(Cl)c2)cc1)NCCc1cccc(Cl)c1` (some centres not stated): the growth inhibition was 54% (active) in assay [1] and 99% (active) in assay [4]. Also, the inhibition is 99% (active) in assay [2] and -1% (inactive) in assay [3]. In addition, the outcome in assay [5], in assay [6], in assay [7] and in assay [8] was inactive.

Take `COc1ccc2c(c1)[nH]c1c(C=Cc3ccccc3)nccc12`: the growth inhibition in assay [1] was 6% (inactive); in assay [4], 91% (active). Further, the inhibition in assay [2] is 19% (inactive); in assay [3], 7% (inactive). The result in assay [5], in assay [6], in assay [7] and in assay [8] was inactive.

As to `O=C(NC1CCC(CN2CCC(c3c[nH]c4ccccc34)CC2)CC1)c1csc(-c2ccc(C(F)(F)F)cc2Cl)n1` (configuration not stated), the growth inhibition is 75% (active) in assay [1] and 99% (active) in assay [4]. The inhibition is 32% (inactive) in assay [2] and -3% (inactive) in assay [3]. Moreover, the result in assay [5], in assay [6], in assay [7] and in assay [8] was inactive.

Regarding `CC(C)(C)c1ccc(Cn2nc(C(=O)N3CCN(C(=O)C4CCCO4)CC3)c3ccccc32)cc1` (configuration not stated), the growth inhibition is 83% (active) in assay [1] and 90% (active) in assay [4]. The results for the inhibition in assay [2] and in assay [3] were -2% (inactive) and -3% (inactive), respectively. Moreover, the outcome in assay [5], in assay [6], in assay [7] and in assay [8] was inactive.

With `CC1(C)CCCN(C(=O)Cc2ccc3c(c2)CCCC3)C1CN1CC=CC1` (configuration not stated), the growth inhibition in assay [1] is 1% (inactive); in assay [4] it was 98% (active). Moreover, the results for the inhibition in assay [2] and in assay [3] were -3% (inactive) and -1% (inactive), respectively. Besides, the outcome in assay [5], in assay [6], in assay [7] and in assay [8] was inactive.

Consider `O=C(/C=C/c1ccsc1)NC1CCC(CN2CCC(c3c[nH]c4ccccc34)CC2)CC1` (configuration not stated), for which the growth inhibition in assay [1] was 20% (inactive); in assay [4], 82% (active). The inhibition was 29% (inactive) in assay [2] and -1% (inactive) in assay [3]. In addition, the outcome in assay [5], in assay [6], in assay [7] and in assay [8] was inactive.
